Data published in the supplement of paper PMC11006884.
The full data set covers some 6,500 targets. This sample favours those with a hit. About 2% of all pairs of compound and target were hits.

These targets were tested with COC(=O)C#Cc1ccccc1 [methyl 3-phenylpropiolate] (assay: log2 ratio of iodoacetamide-alkyne labeling of the cysteine site, DMSO over compound (competition); higher = stronger covalent engagement of the cysteine by the compound, active = 1 or more). Settings: 500 µM; treatment time 1 h; system: HEK293T cell lysate.
In short: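 HEK293T lysate (2 mg/mL) was incubated with electrophile (500 µM) or vehicle for 1 h at ambient temperature and then with iodoacetamide alkyne for 1 h. Labelled proteins were clicked to sCIP-TMT reagents, pooled, digested, enriched on streptavidin and measured by Orbitrap Eclipse LC-MS/MS with FAIMS, with FragPipe quantification. The per-cysteine log2 competition ratio is mean control-channel reporter intensity over mean compound-channel reporter intensity. Across three replicates with duplicate channels, cysteines quantified in only one replicate were excluded.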

Sequence of UniProt Q32MZ4 (Q32MZ4 whole entry, looked up): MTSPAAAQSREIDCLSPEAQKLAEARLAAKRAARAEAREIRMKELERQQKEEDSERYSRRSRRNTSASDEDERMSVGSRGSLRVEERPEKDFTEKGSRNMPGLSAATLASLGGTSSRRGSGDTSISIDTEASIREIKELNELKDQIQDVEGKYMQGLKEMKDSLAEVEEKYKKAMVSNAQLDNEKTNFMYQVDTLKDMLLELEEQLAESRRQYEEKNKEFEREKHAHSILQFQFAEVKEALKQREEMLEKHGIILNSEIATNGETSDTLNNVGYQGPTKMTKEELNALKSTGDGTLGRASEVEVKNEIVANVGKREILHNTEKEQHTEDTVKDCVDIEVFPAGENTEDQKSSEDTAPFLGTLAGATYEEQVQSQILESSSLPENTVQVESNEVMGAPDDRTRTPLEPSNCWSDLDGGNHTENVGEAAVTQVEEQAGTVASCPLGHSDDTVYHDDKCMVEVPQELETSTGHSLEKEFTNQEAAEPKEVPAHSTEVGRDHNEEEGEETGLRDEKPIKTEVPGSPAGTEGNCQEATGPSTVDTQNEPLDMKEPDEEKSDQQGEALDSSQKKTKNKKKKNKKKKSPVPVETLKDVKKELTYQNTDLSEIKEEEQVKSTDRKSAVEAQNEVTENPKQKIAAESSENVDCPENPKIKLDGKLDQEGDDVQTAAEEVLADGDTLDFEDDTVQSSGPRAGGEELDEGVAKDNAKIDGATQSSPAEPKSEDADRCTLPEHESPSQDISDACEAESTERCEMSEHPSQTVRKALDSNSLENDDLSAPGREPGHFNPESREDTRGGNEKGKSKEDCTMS
Sequence of UniProt Q13418 (Q13418 whole entry, looked up): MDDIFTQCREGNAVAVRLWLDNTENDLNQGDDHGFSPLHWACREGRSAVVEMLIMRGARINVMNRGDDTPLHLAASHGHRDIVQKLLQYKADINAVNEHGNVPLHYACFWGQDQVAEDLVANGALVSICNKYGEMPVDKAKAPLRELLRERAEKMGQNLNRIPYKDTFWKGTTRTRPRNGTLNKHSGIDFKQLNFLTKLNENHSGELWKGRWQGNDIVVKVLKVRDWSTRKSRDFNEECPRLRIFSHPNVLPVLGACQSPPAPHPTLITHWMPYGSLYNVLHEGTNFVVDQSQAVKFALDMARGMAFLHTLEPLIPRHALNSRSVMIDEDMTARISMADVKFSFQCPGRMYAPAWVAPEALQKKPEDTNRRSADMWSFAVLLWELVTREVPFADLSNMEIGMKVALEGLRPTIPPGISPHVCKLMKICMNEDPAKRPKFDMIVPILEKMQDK
Sequence of UniProt Q5JTD0 (Q5JTD0 whole entry, looked up): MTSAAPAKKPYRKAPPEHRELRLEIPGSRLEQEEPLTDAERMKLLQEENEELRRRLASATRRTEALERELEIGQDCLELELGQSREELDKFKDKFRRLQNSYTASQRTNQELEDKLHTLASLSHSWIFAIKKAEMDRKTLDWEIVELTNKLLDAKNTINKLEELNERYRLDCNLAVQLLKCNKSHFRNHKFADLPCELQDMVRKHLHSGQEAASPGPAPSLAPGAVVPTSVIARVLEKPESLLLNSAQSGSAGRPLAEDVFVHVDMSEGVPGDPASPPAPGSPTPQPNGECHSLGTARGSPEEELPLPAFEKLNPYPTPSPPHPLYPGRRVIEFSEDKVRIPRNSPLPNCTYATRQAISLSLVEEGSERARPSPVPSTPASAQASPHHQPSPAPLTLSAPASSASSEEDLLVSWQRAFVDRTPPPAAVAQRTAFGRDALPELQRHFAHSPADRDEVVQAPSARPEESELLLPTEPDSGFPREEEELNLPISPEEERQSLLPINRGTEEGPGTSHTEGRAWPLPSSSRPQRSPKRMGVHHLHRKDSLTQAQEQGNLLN
Sequence of UniProt Q14137 (Q14137 whole entry, looked up): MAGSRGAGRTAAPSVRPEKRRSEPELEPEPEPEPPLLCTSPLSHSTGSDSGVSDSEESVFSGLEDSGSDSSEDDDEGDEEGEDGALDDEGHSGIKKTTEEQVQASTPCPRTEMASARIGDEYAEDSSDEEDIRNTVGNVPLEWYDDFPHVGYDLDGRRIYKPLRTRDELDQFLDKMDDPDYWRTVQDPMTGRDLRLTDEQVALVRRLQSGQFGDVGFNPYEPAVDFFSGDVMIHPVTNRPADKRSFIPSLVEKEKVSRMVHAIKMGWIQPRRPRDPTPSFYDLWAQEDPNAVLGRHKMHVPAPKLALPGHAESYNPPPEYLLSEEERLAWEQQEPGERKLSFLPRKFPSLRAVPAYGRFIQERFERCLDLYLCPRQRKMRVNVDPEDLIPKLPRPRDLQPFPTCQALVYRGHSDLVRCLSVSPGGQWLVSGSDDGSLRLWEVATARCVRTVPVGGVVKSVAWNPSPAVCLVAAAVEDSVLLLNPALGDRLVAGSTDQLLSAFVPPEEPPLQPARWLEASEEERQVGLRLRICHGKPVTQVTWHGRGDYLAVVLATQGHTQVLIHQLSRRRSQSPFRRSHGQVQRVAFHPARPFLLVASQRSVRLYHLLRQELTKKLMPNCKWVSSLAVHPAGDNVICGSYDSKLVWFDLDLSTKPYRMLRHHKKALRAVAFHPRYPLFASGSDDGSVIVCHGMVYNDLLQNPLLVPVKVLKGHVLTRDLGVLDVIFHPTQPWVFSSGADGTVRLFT
Sequence of UniProt P53701 (P53701 whole entry, looked up): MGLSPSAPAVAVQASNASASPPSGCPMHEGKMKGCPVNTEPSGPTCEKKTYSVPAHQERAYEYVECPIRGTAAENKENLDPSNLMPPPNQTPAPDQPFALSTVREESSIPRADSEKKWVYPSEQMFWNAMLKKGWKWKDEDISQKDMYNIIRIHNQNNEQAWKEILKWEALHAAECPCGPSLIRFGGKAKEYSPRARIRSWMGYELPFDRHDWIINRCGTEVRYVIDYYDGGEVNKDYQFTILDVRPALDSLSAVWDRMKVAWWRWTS
Sequence of UniProt P53384 (P53384 whole entry, looked up): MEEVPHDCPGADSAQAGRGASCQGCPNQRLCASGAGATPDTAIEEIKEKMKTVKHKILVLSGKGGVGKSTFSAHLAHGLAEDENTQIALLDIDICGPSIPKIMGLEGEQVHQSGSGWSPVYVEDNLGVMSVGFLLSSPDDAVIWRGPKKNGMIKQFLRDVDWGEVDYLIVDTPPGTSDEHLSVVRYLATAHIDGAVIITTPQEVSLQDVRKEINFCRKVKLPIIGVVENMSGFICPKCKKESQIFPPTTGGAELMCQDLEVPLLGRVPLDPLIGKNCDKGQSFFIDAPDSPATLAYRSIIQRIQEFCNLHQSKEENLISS
Sequence of UniProt Q2NL82 (Q2NL82 whole entry, looked up): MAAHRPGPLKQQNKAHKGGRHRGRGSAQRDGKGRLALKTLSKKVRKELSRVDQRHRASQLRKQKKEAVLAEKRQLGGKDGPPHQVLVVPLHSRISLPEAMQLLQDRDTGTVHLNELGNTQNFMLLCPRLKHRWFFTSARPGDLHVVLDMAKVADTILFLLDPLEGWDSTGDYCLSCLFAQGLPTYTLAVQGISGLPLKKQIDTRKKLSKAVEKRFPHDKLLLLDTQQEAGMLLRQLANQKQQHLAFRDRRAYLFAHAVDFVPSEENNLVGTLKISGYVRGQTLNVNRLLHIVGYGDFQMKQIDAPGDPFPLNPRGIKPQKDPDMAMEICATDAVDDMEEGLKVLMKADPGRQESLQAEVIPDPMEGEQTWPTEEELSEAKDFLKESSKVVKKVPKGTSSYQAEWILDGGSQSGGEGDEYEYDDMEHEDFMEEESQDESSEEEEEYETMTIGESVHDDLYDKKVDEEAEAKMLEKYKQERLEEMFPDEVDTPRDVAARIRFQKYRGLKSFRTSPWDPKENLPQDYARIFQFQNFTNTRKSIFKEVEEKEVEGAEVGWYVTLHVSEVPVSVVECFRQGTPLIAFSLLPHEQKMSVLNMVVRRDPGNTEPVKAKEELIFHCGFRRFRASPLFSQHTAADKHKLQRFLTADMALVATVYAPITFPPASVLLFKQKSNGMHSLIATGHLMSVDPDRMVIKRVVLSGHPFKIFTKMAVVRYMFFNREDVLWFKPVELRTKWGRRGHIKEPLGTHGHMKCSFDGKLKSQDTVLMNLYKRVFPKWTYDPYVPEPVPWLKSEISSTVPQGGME
Sequence of UniProt Q00535 (Q00535 whole entry, looked up): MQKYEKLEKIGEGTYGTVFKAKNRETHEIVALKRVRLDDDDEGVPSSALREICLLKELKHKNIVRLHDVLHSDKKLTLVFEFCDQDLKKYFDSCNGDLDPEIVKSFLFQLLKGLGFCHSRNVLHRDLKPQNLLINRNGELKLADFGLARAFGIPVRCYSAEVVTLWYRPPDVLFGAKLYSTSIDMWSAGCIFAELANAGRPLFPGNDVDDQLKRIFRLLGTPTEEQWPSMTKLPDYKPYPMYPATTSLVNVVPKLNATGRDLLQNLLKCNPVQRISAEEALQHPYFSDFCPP
Sequence of UniProt P53597 (P53597 whole entry, looked up): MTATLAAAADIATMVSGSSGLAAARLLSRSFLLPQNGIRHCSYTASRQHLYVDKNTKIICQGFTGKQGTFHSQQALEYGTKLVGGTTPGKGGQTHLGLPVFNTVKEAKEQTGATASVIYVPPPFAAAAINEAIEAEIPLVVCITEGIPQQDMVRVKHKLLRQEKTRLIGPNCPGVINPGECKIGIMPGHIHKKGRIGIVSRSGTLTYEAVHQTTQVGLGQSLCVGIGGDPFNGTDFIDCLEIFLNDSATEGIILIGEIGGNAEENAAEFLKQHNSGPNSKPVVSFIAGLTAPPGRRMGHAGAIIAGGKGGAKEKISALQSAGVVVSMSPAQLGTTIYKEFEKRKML
Sequence of UniProt P62633 (P62633 whole entry, looked up): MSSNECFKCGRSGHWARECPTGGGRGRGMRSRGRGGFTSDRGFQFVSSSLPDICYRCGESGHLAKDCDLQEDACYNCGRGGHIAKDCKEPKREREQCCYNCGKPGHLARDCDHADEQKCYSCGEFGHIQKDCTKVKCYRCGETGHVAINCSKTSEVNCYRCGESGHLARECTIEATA

log2 ratio of iodoacetamide-alkyne labeling, inactive:
PPP5C C452 (UniProt P53041) 0.0827
UniProt P84103_C6 0.422
HCCS C66 (UniProt P53701) 0.724
ZNF638 C1930 (UniProt Q14966) -0.212
RPS27A C149 (UniProt P62979) 0.251
CDK5 C157 (UniProt Q00535) 0.141
USP10 C254 (UniProt Q14694) 0.49
UniProt P61163_C222 0.293
UniProt P98164_C4047 0.464
RRP1B C583 (UniProt Q14684) 0.481
UniProt P62834_C141 0.00921
MIA3 C1513 (UniProt Q5JRA6) 0.31
UniProt Q15042_C873 0.165
GABPA C338 (UniProt Q06546) 0.308
ILK C422 (UniProt Q13418) 0.358
PDCD11 C151 (UniProt Q14690) 0.508
SF3A1 C244 (UniProt Q15459) 0.0803
UniProt P60709_C217 0.0537
NCAPD2 C1249 (UniProt Q15021) 0.179
LRRFIP1 C14 (UniProt Q32MZ4) 0.0967
BOP1 C373 (UniProt Q14137) 0.0315
CNBP C6 (UniProt P62633) 0.0447
TJAP1 C172 (UniProt Q5JTD0) 0.251
UniProt P60891_C165 -0.19
TSR1 C329 (UniProt Q2NL82) 0.425
BMS1 C895 (UniProt Q14692) 0.11
DYNC1H1 C1977 (UniProt Q14204) 0.124
UniProt P62306_C66 0.0671
UniProt Q15365_C158 0.366

log2 ratio of iodoacetamide-alkyne labeling, active:
NUBP1 C25 (UniProt P53384) 2.24
SUCLG1 C172 (UniProt P53597) 1.72
TARBP1 C483 (UniProt Q13395) 1.21
UniProt Q02930_C69 1.09
SQSTM1 C113 (UniProt Q13501) 1.2
UniProt Q5H9L4_C158 1.09
